Calls of active or inactive are those of the source. Calls follow the shape of the dose curve; as a rule, active = well fitted curve in the direction sought with a large enough effect in the repeat runs; inconclusive = weak or mixed curves; inactive = flat fitted curve, though single readings scatter.
assay: qHTS assay to test for compound auto fluorescence at 535 nm (green) in HEK293 cells (AID 720680); details: green autofluorescence 485/535 nm; series mostly up to 91.3 µM

Q: Which outcome does the source give for `Cc1ccc(C)c(OCCCC(C)(C)C(=O)O)c1` here?
A: The outcome was “inactive”.

Q: Which outcome does the source give for `Nc1ccn([C@H]2CC[C@@H](CO)O2)c(=O)n1` here?
A: Its outcome is “inactive”.

Q: With `Oc1ccc(/C=C/c2cc(O)cc(O)c2)cc1` as the molecule, how does the outcome read?
A: The outcome was “inactive”.

Q: For `Cc1ccc(S(=O)(=O)NC(=O)NN2CCCCCC2)cc1`, which outcome is on record?
A: The outcome was “inactive”.

Q: For `NC(=O)NC1NC(=O)NC1=O` (stereo unspecified), which outcome is on record?
A: The outcome was “inactive”.

Q: With `CCCCCCCCCCCCCCCC(=O)O` as the molecule, how does the outcome read?
A: Its outcome is “inactive”.

Q: Which outcome does the source give for `CC(C)[C@@H]1CC[C@@H](C)C[C@H]1O` here?
A: Its outcome is “inactive”.

Q: For `O=C(C1CCCCC1)N1CC(=O)N2CCc3ccccc3C2C1` (stereo unspecified), which outcome is on record?
A: The outcome was “inactive”.

Q: Which outcome does the source give for `C1N2CN3CN1CN(C2)C3` here?
A: Its outcome is “inactive”.

Q: For `COc1c2occc2cc2ccc(=O)oc12`, which outcome is on record?
A: The outcome was “inactive”.

Q: With `O=C(c1ccccc1)c1ccccc1` as the molecule, how does the outcome read?
A: Its outcome is “inactive”.

Q: With `NC(N)=O` as the molecule, how does the outcome read?
A: The outcome was “inactive”.

Q: With `Cn1c(=O)c2[nH]cnc2n(C)c1=O` as the molecule, how does the outcome read?
A: The outcome was “inactive”.

Q: With `COc1ccc2[nH]cc(CCNC(C)=O)c2c1` as the molecule, how does the outcome read?
A: The outcome was “inactive”.

Q: For `OCCc1ccccc1`, which outcome is on record?
A: The outcome was “inactive”.

Q: For `CCCC(O)C(CC)CO` (stereo unspecified), which outcome is on record?
A: Its outcome is “inactive”.

Q: With `CCCN(CCC)S(=O)(=O)c1ccc(C(=O)O)cc1` as the molecule, how does the outcome read?
A: Its outcome is “inactive”.

Q: Which outcome does the source give for `Nc1ccc(S(=O)(=O)Nc2nccs2)cc1` here?
A: The outcome was “inactive”.

Q: With `O=C(O)C(=O)O` as the molecule, how does the outcome read?
A: Its outcome is “inactive”.

Q: Which outcome does the source give for `O=C(O)CCCCCCCC(=O)O` here?
A: Its outcome is “inactive”.

Q: For `N=C(N)c1ccc(OCCCCCOc2ccc(C(=N)N)cc2)cc1`, which outcome is on record?
A: The outcome was “inactive”.

Q: Which outcome does the source give for `O=NO` here?
A: The outcome was “inactive”.

Q: For `NC(N)=NC(=O)c1nc(Cl)c(N)nc1N`, which outcome is on record?
A: Its outcome is “inactive”.

Q: For `Cc1cc(=O)[nH]c(=S)[nH]1`, which outcome is on record?
A: Its outcome is “inactive”.

Q: Which outcome does the source give for `O=C(O)c1[nH]n(-c2ccc(S(=O)(=O)O)cc2)c(=O)c1N=Nc1ccc(S(=O)(=O)O)cc1` here?
A: The outcome was “inactive”.

Q: Which outcome does the source give for `NS(=O)(=O)c1cc(C(=O)O)c(NCc2ccco2)cc1Cl` here?
A: The outcome was “inactive”.

Q: Which outcome does the source give for `Cc1noc(NS(=O)(=O)c2ccc(N)cc2)c1C` here?
A: The outcome was “inactive”.

Q: With `CCCCOC(=O)CC(CC(=O)OCCCC)(OC(C)=O)C(=O)OCCCC` as the molecule, how does the outcome read?
A: The outcome was “inactive”.

Q: For `CC(O)CO` (stereo unspecified), which outcome is on record?
A: Its outcome is “inactive”.

Q: Which outcome does the source give for `O=C(O)c1cc(N=Nc2ccc(S(=O)(=O)Nc3ccccn3)cc2)ccc1O` here?
A: The outcome was “inactive”.

Q: For `CCCCC1C(=O)N(c2ccccc2)N(c2ccccc2)C1=O`, which outcome is on record?
A: The outcome was “inactive”.

Q: With `CCCCC(CC)COC(=O)/C=C/c1ccc(OC)cc1` (stereo unspecified) as the molecule, how does the outcome read?
A: The outcome was “inactive”.

Q: Which outcome does the source give for `NC(=O)c1ccccc1O` here?
A: The outcome was “inactive”.

Q: With `O=C(O)CS` as the molecule, how does the outcome read?
A: Its outcome is “inactive”.

Q: Which outcome does the source give for `O=S(=O)(O)NC1CCCCC1` here?
A: Its outcome is “inactive”.

Q: For `Cc1cn([C@H]2C[C@H](N=[N+]=[N-])[C@@H](CO)O2)c(=O)[nH]c1=O`, which outcome is on record?
A: The outcome was “inactive”.

— PubChem BioAssay (Tox21)
